Mtb BioA inh: BioA (M. tuberculosis) enzyme inhibition; purified M. tuberculosis BioA enzyme, plate reader; inhibition, % at 9.99 µM; 0.096% of 360,000 active; in the data active means inhibition above about 40%
TcdB inh: blocks C. difficile toxin B glycohydrolase activity; P18177; TcdB glycohydrolase enzymatic assay, plate reader; AID 652162; 0.24% of 350,000 active; inhibition, % at 9.99 µM; in the data active means inhibition above about 10%
PrP 5UTR inh: inhibition of PrP 5' UTR reporter expression; cell-based PrP 5' UTR mRNA reporter, plate reader; inhibition, % (concentration not given with the values); 0.35% of 340,000 active; AID 488862; in the data active means inhibition above about 52%; further: 0 = median of the neutral control wells
FadD28 FP inh: M. tuberculosis FadD28 bisubstrate binding inhibition; FadD28 bisubstrate probe binding, fluorescence polarization; inhibition, % at 12.5 µM; 0.22% of 360,000 active; AID 588549; in the data active means inhibition above about 8.5%, passing the limit was not always enough
Yp Topo-I inh: Y. pestis Topo-I inhibition via cleavage products. activity, % at 10 µM. 0.064% of 360,000 active. AID 504884. Y. pestis Topo-I cleavage product accumulation, plate reader; in the data active means activity above about 50%, passing the limit was not always enough
PfHsp40 yeast: restores yeast growth despite PfHsp40 toxicity. AID 504582. growth rescue, % at 12.5 µM. 0.68% of 340,000 active. S. cerevisiae expressing PfHsp40, growth rescue, ATP luminescence; in the data active means growth rescue above about 28%, passing the limit was not always enough;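 further: yeast W303a lacking pdr1 and pdr3 grown in galactose medium; growth measured after three days at 30 °C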
* = called active by the depositor; ! = not confirmed by another sample. Rows were chosen to be rich in hits. Some 1.2% of all compounds tested hit in one or more screens of this group.

Results for CC(=NNC(=S)N1CC2CCC(CC2)C1)c1ccccn1 ?
Mtb BioA inh: 4.5; TcdB inh: 0.7; FadD28 FP inh: 0.1; Yp Topo-I inh: 11.4

What do the screens show for `Cc1ccc(S(=O)(=O)Oc2cccc(/C=N/Nc3ccc(C(=O)O)cc3)c2)cc1`?
Mtb BioA inh: 17.3; TcdB inh: 11.1*; PrP 5UTR inh: -7.0; FadD28 FP inh: 30.1*; Yp Topo-I inh: -3.6; PfHsp40 yeast: -0.5

What do the screens show for `CN(c1ccccc1)S(=O)(=O)c1ccc2ccccc2c1`?
Mtb BioA inh: -0.1; TcdB inh: 0.6; PrP 5UTR inh: -22.0; FadD28 FP inh: 1.0; Yp Topo-I inh: -2.2; PfHsp40 yeast: 7.4

Results for CC(=NNC(=S)N1CCN(C2CCCCCC2)CC1)c1ccccn1 ?
TcdB inh: -2.0; PrP 5UTR inh: 18.0; FadD28 FP inh: -1.8; Yp Topo-I inh: 1.3; PfHsp40 yeast: 81.2*

What do the screens show for `N#Cc1ccc(C(=O)N/N=C/c2cn(CC(=O)O)c3ccccc23)c(F)c1`?
TcdB inh: 11.8*; PrP 5UTR inh: -11.5; FadD28 FP inh: -1.5; Yp Topo-I inh: -3.3; PfHsp40 yeast: 0.9

Results for CCCSC(=S)c1c(C)[nH]n(-c2ccccc2)c1=O ?
TcdB inh: -1.6; PrP 5UTR inh: -18.9; FadD28 FP inh: 2.8; Yp Topo-I inh: 5.4; PfHsp40 yeast: 305.0*

Results for COc1cc(N=Nc2c(C)n(C)n(-c3ccccc3)c2=O)ccc1N ?
Mtb BioA inh: 0.5; TcdB inh: 14.1*; PrP 5UTR inh: 1.6; FadD28 FP inh: -1.3; Yp Topo-I inh: 2.1; PfHsp40 yeast: 0.2

How did COc1ccc(C(=O)/C=C/c2ccc(O)cc2)c2c1CC(O)C(C)(C)O2 (stereo not given) do in these assays?
Mtb BioA inh: 0.8; TcdB inh: 23.1*; PrP 5UTR inh: 3.5; FadD28 FP inh: -6.1; Yp Topo-I inh: 0.4; PfHsp40 yeast: 0.4

How did O=C(OCC(=O)c1c[nH]c2ccccc12)c1cccc(S(=O)(=O)N2CCCCCC2)c1 do in these assays?
Mtb BioA inh: -0.9; TcdB inh: 0.3; PrP 5UTR inh: -46.0; FadD28 FP inh: 5.4; Yp Topo-I inh: -4.1; PfHsp40 yeast: -0.2

Results for CCOC(=O)C(C)/C(C)=N/NC(=O)c1cc2ccccc2cc1O (stereo not given) ?
TcdB inh: -1.2; PrP 5UTR inh: -26.7; FadD28 FP inh: -3.2; Yp Topo-I inh: -12.7; PfHsp40 yeast: 155.5*

What do the screens show for `Cc1ccc(S(=O)(=O)N[C@@H]2CC[C@@H](CC(=O)NCCCN(C)C)O[C@H]2CO)cc1`?
Mtb BioA inh: -2.1; TcdB inh: 0.9

Results for Cn1cnc(S(=O)(=O)N[C@H]2CC[C@H](CC(=O)Nc3ccccc3)O[C@@H]2CO)c1 ?
Mtb BioA inh: 4.9; TcdB inh: -0.2

What do the screens show for `Cc1noc(C)c1NC(=O)N(C)C[C@@H]1Oc2ccc(NC(=O)C3CCCCC3)cc2C(=O)N([C@@H](C)CO)C[C@H]1C`?
Mtb BioA inh: 9.2; TcdB inh: 12.5*!; PrP 5UTR inh: -23.1; FadD28 FP inh: -0.9; Yp Topo-I inh: -6.1; PfHsp40 yeast: -1.1

How did C=CCNc1nc(Cl)nc(NCc2ccco2)n1 do in these assays?
Mtb BioA inh: 0.5; TcdB inh: -0.4; PrP 5UTR inh: -7.2; FadD28 FP inh: -2.2; Yp Topo-I inh: -3.7; PfHsp40 yeast: 0.0

Results for CCc1cccc2c(C(=O)COC(=O)/C=C/c3ccc(O)c(OC)c3)c[nH]c12 ?
Mtb BioA inh: -4.3; PrP 5UTR inh: -9.4; FadD28 FP inh: 34.9*; Yp Topo-I inh: -13.1; PfHsp40 yeast: 0.5

How did CCOC(=O)CSc1nc2cc3c(cc2cc1C)OCO3 do in these assays?
Mtb BioA inh: 1.4; TcdB inh: 1.8; PrP 5UTR inh: -28.5; FadD28 FP inh: -1.0; Yp Topo-I inh: 20.4; PfHsp40 yeast: -1.7

What do the screens show for `CCN(C(=O)CN1C(=O)NC2(CCC(C)CC2)C1=O)C1CCCCC1` (stereo not given)?
Mtb BioA inh: -0.3; TcdB inh: 13.7*; FadD28 FP inh: -3.4; Yp Topo-I inh: -2.4

What do the screens show for `O=C(Nc1ccc2nn(-c3ccccc3)nc2c1)c1cccnc1`?
Mtb BioA inh: 6.9; PrP 5UTR inh: -47.8; FadD28 FP inh: -3.4; Yp Topo-I inh: -1.5; PfHsp40 yeast: 114.6*

What do the screens show for `CN1[C@@H]2Cn3c(ccc(/C=C/c4ccccc4)c3=O)[C@H]1[C@@H](C(=O)NC1CCC1)[C@@H]2CO`?
Mtb BioA inh: -1.5; TcdB inh: 0.9
